In PubChem BioAssay (NCATS):
Records with an inconclusive call do not appear. Where a call stands in place of a potency, no number is given. Active and inactive are the calls of the source. Calls come from the whole dose curve; as a rule, active = well fitted inhibition curve with a large enough effect; inconclusive = small, poorly fitted or top-dose-only effect; inactive = no such curve, though single readings can be large or run the other way.

The compounds below were run against Muscarinic acetylcholine receptor M1 (Rattus norvegicus) (UniProt P08482) (assay: qHTS Assay for Antagonists of Acetylcholine Muscarinic M1 Receptor: Kinetic Measurement of Intracellular Calcium Response (AID 943; note: nearly all actives have a fitted effect of over 75% in size)). Conditions: M1-expressing cells, kinetic intracellular calcium fluorescence; series mostly up to 35.3 µM.
Muscarinic acetylcholine receptor M1 (Rattus norvegicus), sequence (P08482 whole entry, looked up): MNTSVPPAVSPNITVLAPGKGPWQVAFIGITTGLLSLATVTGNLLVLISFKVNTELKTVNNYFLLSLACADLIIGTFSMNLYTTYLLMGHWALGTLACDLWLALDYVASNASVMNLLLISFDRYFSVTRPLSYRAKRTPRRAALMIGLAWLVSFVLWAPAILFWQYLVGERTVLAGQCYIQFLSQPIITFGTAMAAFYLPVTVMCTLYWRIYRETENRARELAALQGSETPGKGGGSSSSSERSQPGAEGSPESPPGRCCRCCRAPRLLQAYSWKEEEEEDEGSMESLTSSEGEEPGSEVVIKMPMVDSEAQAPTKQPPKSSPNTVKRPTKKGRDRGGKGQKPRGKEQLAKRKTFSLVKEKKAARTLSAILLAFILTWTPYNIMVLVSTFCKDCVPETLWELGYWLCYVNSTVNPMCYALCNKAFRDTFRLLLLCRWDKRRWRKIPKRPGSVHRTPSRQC
Outline: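 Antagonism is measured as inhibition of the carbachol-evoked calcium rise in CHO cells transfected with rat M1. Cells are dye-loaded, exposed to compound for 10 min, then stimulated with 100 nM carbachol (EC80).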
Potency is the fitted concentration of half-maximal effect.

Compound | Potency
CCCN(CCC)[C@H]1CCc2c(F)ccc(O)c2C1 | 6.31 µM (active)
O=P(O)(O)C(Cl)(Cl)P(=O)(O)O | inactive
OCc1cnc[nH]1 | inactive
C[N+](C)(C)CC#CCOC(=O)Nc1cccc(Cl)c1 | inactive
Clc1cc(I)cc(Cl)c1NC1=NCCN1 | 15.8 µM (active)
Cc1sc2ccccc2c1CC1=NCCN1 | inactive
CNC(=O)OCC[N+](C)(C)C | inactive
Cc1[nH]c2ccc(O)cc2c1CCN | inactive
N#CCCN | inactive
COc1ccc2[nH]c3c(c2c1)CCNC3 | inactive
NC(=O)c1cc(N2CC2)c([N+](=O)[O-])cc1[N+](=O)[O-] | inactive
O=[N+]([O-])c1cc(O)c(O)c([N+](=O)[O-])c1 | inactive
CCCN(CCC)C1Cc2cc(OC)c(OC)cc2C1 | 1.26 µM (active)
C[N+](C)(C)CC#CCN1CCCC1=O | inactive
C[C@@H]1O[C@H](C[N+](C)(C)C)CS1 | inactive
COc1ccc2[nH]cc(CCN)c2c1 | inactive
Cc1c2ccncc2c(C)c2c1[nH]c1ccccc12 | inactive
O=C1C=CC(=O)C=C1 | inactive
O=S1(=O)N(CCN2CC=C(c3c[nH]c4cc(F)ccc34)CC2)c2cccc3c2N1CCC3 | 15.8 µM (active)
